Screening data: PubChem BioAssay, several laboratories
The list is not random: actives were taken first. Their share in the collection is about 3.5%.
Mtb FBA inh – inhibitors of M. tuberculosis fructose-bisphosphate aldolase; inhibition, % at 1 µM; 360,000 tested, 2.3% active; purified M. tuberculosis FBA, fluorescence read-out; in the data active means inhibition above about 27%
Target sequence (P9WQA3 whole entry, looked up): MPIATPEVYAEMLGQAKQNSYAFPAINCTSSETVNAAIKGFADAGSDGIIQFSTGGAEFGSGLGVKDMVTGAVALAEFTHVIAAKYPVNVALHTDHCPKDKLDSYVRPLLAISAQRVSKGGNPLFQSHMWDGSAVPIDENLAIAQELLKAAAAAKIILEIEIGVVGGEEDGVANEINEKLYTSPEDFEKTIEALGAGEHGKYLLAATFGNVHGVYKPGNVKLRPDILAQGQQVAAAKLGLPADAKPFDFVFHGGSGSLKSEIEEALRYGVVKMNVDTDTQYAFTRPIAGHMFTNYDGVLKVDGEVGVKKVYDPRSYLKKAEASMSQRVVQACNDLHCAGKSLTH
Rv3671c protease – Rv3671c (M. tuberculosis) protease inhibition; inhibition, % at 5.96 µM; 320,000 tested, 0.048% active; in the data active means inhibition above about 38%;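 further: extracellular domain of Rv3671c used as enzyme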
UGM FP inh – inhibitors of M. tuberculosis UDP-galactopyranose mutase; purified UGM, fluorescence polarization probe displacement; inhibition, % at 10 µM; 320,000 tested, 0.06% active; in the data active means inhibition above about 10%, passing the limit was not always enough
GDH-TPI inh – inhibits GDH-TPI coupling enzymes, artifact for Mtb FBA screen; GDH-TPI coupled enzyme counterscreen, NADH absorbance; inhibition, % at 4.8 µM; 360,000 tested, 1.2% active; AID 588335; in the data active means inhibition above about 30%
Each line names hits and unclear results; the compound was inactive in the other large screens.

NC(=O)Cn1c(=O)n(CCC(=O)NCCSCc2ccccc2)c(=O)c2ccccc21	none
O=C(COc1ccccc1Cl)NCCCNC(=O)c1cnccn1	none
COCCCn1c(=NC(C)=O)c(C#N)cc2c(=O)n3cccc(C)c3nc21	Mtb FBA inh active
CC(=O)Nc1cccc2c1Cc1cc([N+](=O)[O-])ccc1-2	GDH-TPI inh 40 (no result: Rv3671c protease, UGM FP inh)
CC1=CC(=C2N=C(c3ccccc3)OC2=O)C=C(C)O1	none
CCc1cccc(CC)c1-n1c(SCC(=O)N2CCc3ccccc32)nc(O)cc1=O	none
Cc1nc2c(C(=O)N3CCN(c4ccccn4)CC3)cnn2c(C)c1Cc1cccc(Cl)c1	none
Cc1cc(NS(=O)(=O)c2ccc(NC(=O)c3cc4c(=O)n5ccccc5nc4s3)cc2)nc(C)n1	none (no result: Rv3671c protease, UGM FP inh)
COc1ccc2c(C)c(CCC(=O)NC3CC3)c(=O)oc2c1	Mtb FBA inh 173
O=C(O)c1cccc(Cn2c(Cl)c(/C=N/Nc3ccccc3)sc2=O)c1	none
O=c1oc2c(CN3CCOCC3)c(O)c(Cl)cc2c2c1CCCC2	Mtb FBA inh active
COC(=O)c1nc(-c2ccccc2)oc1N(C)C	Mtb FBA inh 173
CCCCCCSc1ccc(-c2nc3ccc(C)cn3c2NCc2ccccc2)cc1	none
COc1ccc(C2CC(c3ccccc3F)=NN2c2ccc(S(N)(=O)=O)cc2)cc1 (stereo unspecified)	Mtb FBA inh 156 (no result: Rv3671c protease, UGM FP inh)
Cc1cc(-c2nc3ccccc3[nH]2)ccc1N	Mtb FBA inh 174
COc1ccc(S(=O)(=O)N2CCOC23CCN(S(C)(=O)=O)CC3)cc1	none
COc1ccc(/C=C\C(=O)c2c(O)ccc3c(C)cc(=O)oc23)cc1OC	GDH-TPI inh 52
O=C(N/N=C/c1c(O)n(-c2ccccc2)c(=O)[nH]c1=O)c1ccncc1	GDH-TPI inh 31
CCOC(=O)c1nnc(-c2cccs2)nc1NC(C)C	GDH-TPI inh 31.1
COc1cc2ccc(=O)oc2cc1OCC(O)C(C)(C)O (stereo unspecified)	Mtb FBA inh 138
Cc1cc(NS(=O)(=O)c2ccc(NC(=O)c3ccco3)cc2)nc(C)n1	none
CC(=O)Nc1ccc(C(=O)N2CCCCC2c2cc(C(=O)NCc3ccc(F)cc3)no2)cc1 (stereo unspecified)	none (no result: Rv3671c protease, UGM FP inh)
CC(=O)c1c(C)n(CCc2ccc(Cl)cc2)c2ccc(O)cc12	GDH-TPI inh 52
Cc1ccc(/C=C(\CCC(=O)O)c2nc3ccccc3s2)cc1[N+](=O)[O-]	GDH-TPI inh 34
O=[N+]([O-])c1ccc(O)c(/C=N/Nc2ccccn2)c1	GDH-TPI inh 38
CN(C(=O)CN1C(=O)S/C(=C\c2ccccc2Cl)C1=O)C1CCS(=O)(=O)C1 (stereo unspecified)	none
O=c1[nH]ncc(N/N=C\c2ccc(O)cc2O)c1Cl	GDH-TPI inh 38
COC(=O)C1=C(C)NC(C)=C(C(=O)OC)C1C(=O)OCc1nnc(-c2ccccc2Cl)o1	none (no result: Rv3671c protease, UGM FP inh)
CN(C)CCNc1oc(/C=C/c2ccccc2)nc1C#N	Mtb FBA inh 135.3
Cc1ccc(NS(=O)(=O)c2cc3[nH]c(=O)c(=O)[nH]c3cc2C)c(C)c1	none
CSc1nc2n(n1)C(c1cccs1)C1=C(CCCC1=O)N2 (stereo unspecified)	none (no result: UGM FP inh)
O=C1CCCC2=C1C(c1ccncc1)n1c(nc3ccccc31)N2 (stereo unspecified)	Mtb FBA inh active
Oc1ccc(C=NNC(=S)Nc2cccnc2)nc1	GDH-TPI inh 50 (no result: Rv3671c protease, UGM FP inh)
COc1cccc2sc(Nc3nc4ccc(NC(C)=O)cc4s3)nc12	Mtb FBA inh 89
O=C(O)c1ccc2nc(CO)[nH]c2c1	none
C=CCNc1oc(-c2ccc(Cl)cc2)nc1C#N	none (no result: UGM FP inh)
COc1ccc(OC)c(CCNC(=O)c2ccc3c(c2)N(Cc2ccc(F)cc2)CCS3)c1	none
COC(=O)C1=CN(CC2CCCO2)C=C(C(=O)OC)C1c1ccccc1C(F)(F)F (stereo unspecified)	Mtb FBA inh 158
CCOC(=O)N1CCN(C(=O)c2cnn3c(C(F)F)cc(-c4ccc(C)cc4)nc23)CC1	none
CCN=c1scc(-c2ccco2)n1/N=C/c1ccc(OC)c(O)c1	GDH-TPI inh 32.0
CCNC(=O)/C(C#N)=C/c1c(N2CCCCCC2)nc2c(C)cccn2c1=O	none
O=C1CC[C@@H]2C[C@@]3(C[C@@H]4CCN1[C@H]24)Nc1cc([N+](=O)[O-])ccc1NC3=NCc1ccccc1	none (no result: Rv3671c protease, UGM FP inh)
C/C=C(/C)C(=O)O[C@@H]1c2c(ccc3ccc(=O)oc23)O[C@@H]1C(C)(C)OC(=O)/C(C)=C\C	none
C=CCN1C(=O)c2ccc(C(=O)OCC(=O)N3CCN(c4ccccc4)CC3)cc2C1=O	none
CCN1C(=O)[C@@H]2[C@@H](c3ccc(-c4ccc(C(C)=O)cc4)c(OC)c3)N3CCCC[C@@]3(C(=O)OC)[C@@H]2C1=O	none
CCCc1nc2oc3c(OC)ncnc3c2c2c1COC(C)(C)C2	none
CCCn1c(C(O)c2ccc(OC)c(OC)c2)nc2ccccc21 (stereo unspecified)	none
O=C1c2ccccc2C(=O)N1OS(=O)(=O)c1ccccc1	none (no result: Mtb FBA inh, GDH-TPI inh)
COc1ccccc1Oc1c(C)oc2c(CN3CCN(C)CC3)c(O)ccc2c1=O	none (no result: Mtb FBA inh, GDH-TPI inh)
COc1ccc(C2CC(c3ccc(C(F)(F)F)cc3)=NN2c2ccc(S(N)(=O)=O)cc2)cc1 (stereo unspecified)	Mtb FBA inh 155 (no result: Rv3671c protease, UGM FP inh)
CCc1ccc(N2CN=c3s/c(=C\c4ccccc4)c(=O)n3C2)cc1	GDH-TPI inh 35
COc1ccc(-c2nc3ccccc3[nH]2)cc1	none
COc1ccccc1-c1coc2cc(O)cc(O)c2c1=O	none
O=C(COC(=O)c1ccc(S(=O)(=O)C(F)F)cc1)Nc1ccccc1C(=O)NC1CC1	none
Nc1nonc1-n1nnc(C(=O)N/N=C/c2ccc(O)cc2)c1COc1ccc(F)cc1	GDH-TPI inh 32.4
COc1cc(C)nc(Nc2nc(C)c(C(C)=O)s2)n1	GDH-TPI inh 35
N#Cc1nc(-c2ccc(Cl)cc2)oc1NCC1CCCO1 (stereo unspecified)	Mtb FBA inh 154
Cc1cc(/C=N/NC(=O)c2cccs2)c(C)n1-c1ccccc1	GDH-TPI inh 32.7
COc1ccc(-c2oc(=O)n(C)c2-c2ccc(OC)cc2)cc1	none
Cc1cccc(Oc2ccc(Cl)cc2N)c1	none
CN(/N=C/c1cc(Cl)cc(Cl)c1O)c1c(Cl)cccc1[N+](=O)[O-]	GDH-TPI inh 37.4
O=C(Oc1cc2oc(=O)cc(-c3ccccc3)c2cc1Cl)C1CCCCC1	Mtb FBA inh 32
CC1(C)Cc2c(sc(NC(=O)C(=O)N3CCOCC3)c2C(N)=O)CO1	none
COCCn1c(=NC(=O)c2cccs2)sc2cc(NC(C)=O)ccc21	GDH-TPI inh 45
COCCN1C(=O)CCC1(C)C(=O)NC1CCCC1 (stereo unspecified)	none (no result: Rv3671c protease, UGM FP inh, GDH-TPI inh)
Cc1cncc(NCc2cccc(Cl)c2)n1	Mtb FBA inh 118 (no result: Rv3671c protease, UGM FP inh)
Cc1ccc(-c2n[nH]c(=S)n2/N=C/c2ccc(C(=O)O)cc2)cc1	none
Cc1ccc(C(=O)N[C@@H](Cc2ccccc2)C(=O)N2CCC3(CC2)NCCc2[nH]cnc23)cc1C	none
O=C(Cn1nc(C(=O)O)c2ccccc2c1=O)Nc1cccc(S(=O)(=O)N2CCCC2)c1	none (no result: Rv3671c protease, UGM FP inh)
O=C1CCCC2=C1C(c1ccc(O)cc1)c1c(ccc3ccccc13)N2 (stereo unspecified)	Mtb FBA inh 160
COc1ccccc1N(C(=O)c1snc(C(N)=O)c1N)C(C(=O)NC1CCCC1)c1ccc2ncccc2c1 (stereo unspecified)	none
